# Data as given in PubChem BioAssay (NCATS).
# Active and inactive are the calls of the source. The call rests on the fitted dose curve; in most records, active means well fitted curve in the direction sought with a large enough effect; inactive means no such curve, though single readings can be large or run the other way.
# Test: qHTS for small molecule inhibitors of Yes1 kinase: Counter Assay (AID 686950);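 further: no kinase present so only ADP-Glo detection of a fixed ADP amount is tested; luminescence from ADP-Glo reporting ADP in a fixed ATP and ADP mixture; 0% = DMSO wells with ATP plus ADP and -100% = ATP-only wells without ADP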
# Settings: series mostly up to 76.9 µM; activity change, negative = inhibition: at the top concentration
# Source text: The Src family of non-receptor protein tyrosine kinases contains nine members, including Yes1, Src, Fyn, Lyn, and […]. These kinases have important roles in a variety of cellular functions, such as cell proliferation, survival, and differentiation. Src, the most well characterized member of this family, has been previously identified as a proto-oncogene. […] In melanoma, it has been shown that Yes1, and not other family members, such as Src, is functionally involved in the malignant phenotype. Additionally, a recent study examining the downregulation of Yes1 by shRNA found significant effects on cell survival/growth for basal-like and Her2-positive breast cancers. Despite the potential for Yes1 to be a target for the above-described cancers, there are very few reports on the identification of potent and selective inhibitors of Yes1 kinase. Antagonists of Yes1 would further elucidate Yes1 biology and help to confirm whether Yes1 is a viable target for therapeutic intervention in a variety of cancers.
# A compound that inhibits Yes1 could be important for the treatment of various cancers in which Yes1 is highly expressed and can also be used as a tool compound to help further elucidate Yes1 biology. To that end, we have developed a sensitive HTS biochemical assay for Yes1 activity. This assay was screened against several small compound libraries to look for modulators of activity. The cherrypicked compounds were screened against this counter assay, which evaluates whether the compounds have any effect on the ADP-Glo detection kit. Compounds that show inhibition in this assay have interference with the detection system. Inactivity is the desired output for this assay.
# NIH Molecular Libraries Probe Production Centers Network [MLPCN]
# NIH Chemical Genomics Center [NCGC]
# Two microliter of buffer (columns 1-48) are dispensed into Greiner, white solid-bottom 1536-well assay plates. Compounds (23 nL) are then transferred via Kalypsys pin tool equipped with 1536-pin array (10 nL slotted pins, V&P Scientific, San Diego, CA). The library compounds are in columns 5-48 and columns 1-4 serve as controls with DMSO. Following addition of compound and a 20 minute incubation, 1 uL of substrate/product mix (ATP and ADP from Sigma-Aldrich, St. Louis, MO) is added to columns 1, 2, 5-48 and 1 uL of substrate (ATP) is added to columns 3-4, and the plate is incubated for 60 minutes at room temperature. The amount of ADP is then quantified by the ADP-Glo Kit (Promega, Madison, WI). First, 2 uL of the first kit reagent is added, and the reaction is incubated for 45 minutes; then, 4 uL of the second kit reagent are added and the reaction is incubated for 30 minutes at which time the luminescence is read on a Viewlux plate reader (Perkin-Elmer, Waltham, MA). The final concentration of reagents in the reaction are 0.08 mM ATP and 0.02 mM ADP (or 0.1 mM ATP in the no ADP control columns), 100 uM EGTA, 10 mM MgCl2, 50 mM Tris pH 7.5, 1 mM DTT, 150 mM NaCl, 0.01% Brij-35, and 5% glycerol. Data are normalized to DMSO-treated control columns with ATP and […] (maximum signal) and with just ATP (minimum signal).
Structure (SMILES),"activity change, negative = inhibition",outcome
Cc1ccc2c(-c3ccnc(Nc4ccccc4)n3)c(-c3ccc(F)cc3)nn2n1,7.88% (inactive),
CCCN1CCC(c2ccc(Nc3nc(Nc4cc(F)ccc4C(N)=O)c4cc[nH]c4n3)c(OC)c2)CC1,116% (inactive),
COc1cc(C=NNc2ncnc3[nH]ncc23)ccc1O,7.43% (inactive),
Cc1nnc(-c2ccc(C)c(-c3ccc(C(=O)Nc4cccc(C#N)c4)cc3)c2)o1,5.9% (inactive),
CS(=O)(=O)Nc1ccc(N=Cc2c(O)[nH]c3ccccc23)cc1,7.81% (inactive),
O=C(OC1CNC(C#Cc2cc3ncnc(Nc4ccc5c(ccn5Cc5cc(F)ccc5F)c4)c3s2)C1)N1CCOCC1 (stereo not given),-3.15% (inactive),
CS(=O)(=O)CCNCc1coc(-c2ccc3ncnc(Nc4ccc(OCc5ccccc5)cc4)c3c2)c1,2.45% (inactive),
NS(=O)(=O)c1ccc(N=Nc2c(O)[nH]c3cccc(CCc4ccncc4)c23)cc1,5.04% (inactive),
CN1CCC(n2cnc(-c3ccc(F)cc3)c2-c2ccnc(N)n2)CC1,2.8% (inactive),
NC(=O)c1sc(-n2cnc3ccc(C(F)(F)F)cc32)cc1OCc1ccccc1Br,2.03% (inactive),
Cc1nnc(-c2ccc(C)c(-c3ccc(C(=O)NCc4ccc(Cl)cc4)cc3)c2)o1,3.58% (inactive),
COc1cc2ncn(-c3cc(OCc4ccccc4C(F)(F)F)c(C(=O)N(C)C)s3)c2cc1OC,-2.62% (inactive),
COc1cc(Nc2nccc(-c3cnn4ncccc34)n2)cc(OC)c1,4.59% (inactive),
COc1ccc2ncn(-c3cc(OC(C)c4ccccc4C(F)(F)F)c(C(N)=O)s3)c2c1 (stereo not given),8.53% (inactive),
CN1CCC(n2cnc(-c3ccc(F)cc3)c2-c2ccnc(Nc3ccccc3)n2)CC1,4.55% (inactive),
O=C(NCC1CC1)c1ccc(-c2cccc(C(=O)NC3CC3)c2)cc1,3.05% (inactive),
COc1cc(C=NNc2ncnc3c2cnn3Cc2ccccc2)ccc1O,-3.03% (inactive),
CC(C)c1ccc(-c2cc(-c3cn[nH]c3-c3ccccn3)ccn2)cc1,-3.94% (inactive),
COc1cc2ncnc(Nc3ccc(C)c(O)c3)c2cc1OC,-3.93% (inactive),
COC(=O)c1sc(-n2cnc3cc(OC)c(OC)cc32)cc1OCc1ccccc1C(F)(F)F,2.1% (inactive),

Structure (SMILES),"activity change, negative = inhibition",outcome
N#Cc1ccc(Oc2nccc(-c3c(-c4ccc(F)cc4)ncn3C3CCNCC3)n2)cc1,3.02% (inactive),
COc1cc(Nc2nccc(Nc3ccc4c(C)[nH]nc4c3)n2)cc(OC)c1OC,2.82% (inactive),
COc1cccc(Nc2nccc(-c3cnn4ncccc34)n2)c1,-1.92% (inactive),
O=C(Nc1n[nH]c2cc(-c3cc(F)ccc3F)ccc12)C1CC1,2.29% (inactive),
Nc1ccc(C#Cc2cncnc2Nc2ccc(OCc3cccc(F)c3)c(Cl)c2)cc1,2.24% (inactive),
c1ccc(Oc2ccc(Nc3ncc(-c4ccccc4)o3)cc2)cc1,3.15% (inactive),
O=C1Nc2ccc(-c3cccnc3)cc2C1=Cc1cc(Br)c(O)c(Br)c1,-1.42% (inactive),
CCNC(=O)OC1CNC(C#Cc2cc3ncnc(Nc4ccc(OCc5cccc(F)c5)c(Cl)c4)c3s2)C1 (stereo not given),1.06% (inactive),
CS(=O)(=O)CCNCc1ccc(-c2ccc3ncnc(Nc4ccc(OCc5cccc(F)c5)c(C(F)(F)F)c4)c3c2)o1,-2.38% (inactive),
Fc1ccc(-c2ncn(C3CCNCC3)c2-c2ccnc(Oc3ccccc3)n2)cc1,0.152% (inactive),
NC(=O)c1cccc(Nc2nccc(Nc3cccc4[nH]ncc34)n2)c1,32.3% (inactive),
CN(C)CCCNc1nccc(-c2c(-c3ccc(F)cc3)nn3cc(C(F)(F)F)ccc23)n1,-1.16% (inactive),
CC(=O)Nc1cccc(C#Cc2cncnc2Nc2ccc(OCc3cccc(F)c3)c(Cl)c2)n1,4.46% (inactive),
Cc1ccc2[nH]c(O)c(N=Nc3ccc(S(N)(=O)=O)cc3)c2c1,-1.97% (inactive),
COc1cc2ncn(-c3cc(OC(C)c4ccccc4Cl)c(C(N)=O)s3)c2cc1OC (stereo not given),,inactive
Cc1cc(-c2ccccn2)cc(C)c1C=Cc1cncc(-c2nn[nH]n2)c1,-1.94% (inactive),
NC(=O)c1ccc(Oc2nccc(-c3c(-c4ccc(F)cc4)ncn3C3CCNCC3)n2)cc1,-1.1% (inactive),
CNC(=O)c1cccc(C#Cc2cncnc2Nc2ccc(OCc3cccc(F)c3)c(Cl)c2)c1,1.17% (inactive),
Clc1ccc(CNc2nccc(-c3cnn4ncccc34)n2)cc1,7.8% (inactive),
COc1ccc(-c2nn3ncccc3c2-c2ccnc(Nc3ccc(F)c(F)c3)n2)cc1,-2.69% (inactive),
